Screening results from PubChem BioAssay.
G9a block = qHTS Assay for Inhibitors of Histone Lysine Methyltransferase G9a; AID 504332, 2011; 350,000 tested, 8.8% active; G9a H3K9 monomethylation, AlphaScreen, 2 h; Potency, µM (highest dose often 102 µM), without a hit: at the top dose activity, negative = inhibition, hits mostly inhibitors; further: on the % scale 0 is the no-effect control and ±100 the full control effect; nearly all actives have a fitted effect of over 75% in size
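Methyltransferase reactions run at room temperature for 2 h (20 nM enzyme, 500 nM biotin-H3K9 peptide, 20 uM SAM) after a 15 min compound preincubation; product detected by AlphaScreen beads and anti-H3K9me1 antibody.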
Sfp inh = qHTS Assay for Inhibitors of Bacillus subtilis Sfp phosphopantetheinyl transferase (PPTase). 4'-phosphopantetheinyl transferase ffp (Bacillus subtilis), Q9F4F7. Biochemical Sfp PPTase activity, qHTS. Potency, µM, for inactives: largest response in the series, negative = inhibition, hits mostly inhibitors. 310,000 tested, 3.5% active;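 further: the enzyme is Sfp with the accession as filed and its product quenches rhodamine fluorescence; 0% = enzyme reaction without inhibitor and -100% = no enzyme wells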
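With Hepes-Na pH 7.6 buffer containing 10 mM MgCl2, Sfp (15 nM) modified BHQ-2-YbbR (12.5 uM) using rhodamine-CoA (5 uM). Two reads 30 minutes apart at 525/598 nm yielded each well's rate.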
PLK1 PBD inh = qHTS for Inhibitors of PLK1-PDB (polo-like kinase 1 - polo-box domain): Primary Screen; Potency, µM, without a hit: max response, negative = inhibition, actives largely listed as inhibitors; 360,000 tested, 2.8% active; Serine/threonine-protein kinase PLK1 (Homo sapiens), P53350; Plk1 PBD binding of FITC phosphopeptide, fluorescence polarization; AID 720504, 2013; further: series mostly up to about 57 µM; on the % scale 0 is the no-effect control and ±100 the full control effect; nearly all actives have a fitted effect of over 65% in size
BAZ2B inh = qHTS Assay for Inhibitors of BAZ2B | Bromodomain adjacent to zinc finger domain protein 2B (Homo sapiens), Q9UIF8 | AlphaScreen BAZ2B-H3K14Ac peptide displacement | Potency, µM (series often up to 114 µM), without a hit: at the highest dose activity change, negative = inhibition, actives largely listed as inhibitors | 360,000 tested, 4.4% active | AID 504333, 2011; further: on the % scale 0 is the no-effect control and ±100 the full control effect; nearly all actives have a fitted effect of over 60% in size
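Protein-peptide AlphaScreen: BAZ2B 50 nM, b-H3K14Ac 50 nM, 1x PBS pH 7.4 + 0.01% Tween-20. Preincubation 30 min RT; cpd 30 min RT (top 110 uM); beads 20 min RT, light-protected.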
JMJD2A Tudor inh = qHTS Assay for Inhibitors of JMJD2A-Tudor Domain; AID 504339, 2011; AlphaScreen JMJD2A-Tudor / H3K4me3 peptide binding; Potency, µM (doses to about 114 µM), for the others: top-dose activity change, negative = inhibition, hits mostly inhibitors; 390,000 tested, 4.4% active; Lysine-specific demethylase 4A (Homo sapiens), O75164; further: on the % scale 0 is the no-effect control and ±100 the full control effect; nearly all actives have a fitted effect of over 50% in size
HP1b chromo inh = HTS for Inhibitors of HP1-beta Chromodomain Interactions with Methylated Histone Tails. 390,000 tested, 0.56% active. Potency, µM (doses to about 114 µM), inactives show top-dose activity change, negative = inhibition, usual class: inhibitors. AID 540317, 2011. AlphaScreen HP1-beta / biotin-H3K9me3 peptide binding. Chromobox protein homolog 1 (Homo sapiens), P83916; further: nearly all actives have a fitted effect of over 70% in size
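AlphaScreen: HP1-beta (50 nM) preformed 30 min with biotin-H3(1-18)K9me3 peptide (50 nM) in PBS pH 7.4, 0.01% Tween-20. Compound added for 30 min at RT, then streptavidin donor/nickel chelate acceptor beads (10 ug/mL) for 30 min.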
Numbers without * were called inactive; [ ] = another dose, or the depositor's remark. The list is not random: actives were taken first. Their share in the collection is about 12%. The call rests on the fitted dose curve; in most records, active means well fitted curve in the direction sought with a large enough effect; inconclusive means small, poorly fitted or top-dose-only effect, or another doubt; inactive means no such curve, though single readings can be large; an effect the other way counts as inactive or inconclusive. Potency means the concentration at half of the fitted maximal effect.

Screening CC1(CN2CCC(n3c(=O)[nH]c4ccccc43)CC2)OCc2ccccc2-n2cccc21 (centres undefined) returned G9a block inconclusive and Sfp inh -7.6%.
For O=C(NCCc1nc2ccccc2n1CCOc1ccccc1)C1CCCCC1 the results were JMJD2A Tudor inh -11.5%[57.1 µM] and HP1b chromo inh 23.4%[57 µM].
For O=C(NNC(=O)c1cc(-c2ccco2)nc2ccccc12)c1ccccc1 the results were Sfp inh 20µM*, PLK1 PBD inh -8.5%, BAZ2B inh -15.2%, JMJD2A Tudor inh -17.7% and HP1b chromo inh 21.7%.
NC(=O)CC(NC(=O)c1ccccc1)c1ccc(N2CCN(c3ccc(F)cc3)CC2)c([N+](=O)[O-])c1 (centres undefined) was read as Sfp inh -0.5%, PLK1 PBD inh -10.2%, BAZ2B inh -11.7%, JMJD2A Tudor inh -18.6% and HP1b chromo inh 30.3%.
Screening COc1ccc(-c2cc3c(=O)n(CC(=O)Nc4cccc(Cl)c4)nc(C)n3n2)cc1 returned G9a block 18.1%[59 µM], Sfp inh 14.1%, PLK1 PBD inh -17.8%, BAZ2B inh 1.2%, JMJD2A Tudor inh 4.5% and HP1b chromo inh 13.0%.
`COc1ccc(-c2nc(C)ncc2-c2ccccc2)c(O)c1` gave G9a block 15.9%, Sfp inh -4.1%, PLK1 PBD inh -5.6%, BAZ2B inh -5.8%, JMJD2A Tudor inh -18.4% and HP1b chromo inh 21.8%.
C=C[C@@H](C)[C@](C)(O)c1ccccc1 was read as Sfp inh -11.3%.
For O=C(NC(=S)Nc1ccc(NC(=O)c2cccs2)cc1)c1ccco1 the results were G9a block -12.6%[59 µM], Sfp inh 4.0%, PLK1 PBD inh 18.9µM*, BAZ2B inh -3.7%, JMJD2A Tudor inh inconclusive and HP1b chromo inh inconclusive.
C#CCOCCOCCOCCNc1nc(N2CCN(C(=O)Cn3cc(CCO)nn3)CC2)nc(N2CCN(C(=O)[C@H](CCCCN)n3cc(CC(C)O)nn3)CC2)n1 (some centres undefined) was read as PLK1 PBD inh -3.4%, JMJD2A Tudor inh 89.1µM* and HP1b chromo inh 5.6%.
Screening Cc1oc(-c2cccc(Cl)c2)nc1CSCC(=O)NCc1ccccc1Cl returned G9a block 9.8%[59 µM], BAZ2B inh -1.5%, JMJD2A Tudor inh -2.0% and HP1b chromo inh 48.6%.
CCc1ccccc1NS(=O)(=O)c1ccc(-c2coc(C)n2)cc1 was read as G9a block -23.6%[59 µM], BAZ2B inh inconclusive, JMJD2A Tudor inh -19.0% and HP1b chromo inh 14.4%[57 µM].
Screening C#CCOCCOCCOCCNc1nc(N2CCN(C(=O)C([C@@H](C)CC)n3cc(C(N)CO)nn3)CC2)nc(N2CCN(C(=O)C([C@@H](C)CC)n3cc(C(N)COC(=O)C(F)(F)F)nn3)CC2)n1 (some centres undefined) returned PLK1 PBD inh -7.3%, JMJD2A Tudor inh 79.4µM* and HP1b chromo inh 21.1%.
`OC(COC(c1ccccc1)c1ccccc1)CN1CCOCC1` (centres undefined) gave G9a block 0.6%, Sfp inh 9.5%, PLK1 PBD inh 29.9µM*, BAZ2B inh 2.9%, JMJD2A Tudor inh inconclusive and HP1b chromo inh 17.7%.
Screening CCCC(=O)Nc1c(C(=O)OCC)[nH]c2ccccc12 returned G9a block -13.5%[59 µM], Sfp inh -0.5%, PLK1 PBD inh -14.2%, BAZ2B inh 4.5%, JMJD2A Tudor inh -12.8% and HP1b chromo inh 11.6%.
Screening Cc1cccc(CNc2cc(-c3ccoc3)ncn2)c1 returned Sfp inh 14.1µM*.
